Activity calls are given as the source filed them. The calls were made as follows: active = hit-call score of the fitted dose curve at least 0.9, where 1 is the maximum; inactive = score below 0.9.
Assay: BSK_3C_TissueFactor: BioMAP Diversity Plus: 3C Assay for Tissue Factor Biomarker Activity (AID 2282997)
Conditions: BioMAP 3C HUVEC, tissue factor biomarker readout; actives raise or lower the signal
How it was run: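 Tissue Factor measured by ELISA, 24 h after treatment of primary HUVEC in the BioMAP 3C setting.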

Compound | AC50 | outcome
CCc1nn(C)c(C(=O)NCc2ccc(C(C)(C)C)cc2)c1Cl | 20 µM (active) | –
CCOC(=O)CC(SP(=S)(OC)OC)C(=O)OCC (centres undefined) | – | inactive
C=CCC1=C(C)[C@@H](OC(=O)[C@@H]2[C@@H](C=C(C)C)C2(C)C)CC1=O | 18.8 µM (active) | –
CC(C)C1(C)N=C(c2nc3ccccc3cc2C(=O)O)NC1=O (centres undefined) | – | inactive
COP(N)(=O)SC (centres undefined) | – | inactive
Oc1ccccc1-c1ccccc1 | – | inactive
CS/C(C)=N/OC(=O)N(C)SN(C)C(=O)O/N=C(\C)SC | 15.9 µM (active) | –
CCCCC(CC)COC(=O)c1ccccc1C(=O)OCC(CC)CCCC (centres undefined) | – | inactive
CCNc1nc(Cl)nc(NCC)n1 | – | inactive
O=C(Nc1ccccc1)Nc1ccnc(Cl)c1 | – | inactive
CCCCNC(=O)n1c(NC(=O)OC)nc2ccccc21 | – | inactive
CCOC(=O)C(Cl)Cc1cc(-n2nc(C)n(C(F)F)c2=O)c(F)cc1Cl (centres undefined) | – | inactive
O=C(O)c1nc(Cl)ccc1Cl | – | inactive
COc1nc(C)nc(NC(=O)NS(=O)(=O)c2ccccc2Cl)n1 | – | inactive
CN(C)C(=S)SSC(=S)N(C)C | 31.4 µM (active) | –
C#CCOS(=O)OC1CCCCC1Oc1ccc(C(C)(C)C)cc1 (centres undefined) | – | inactive
CNC(=S)S | – | inactive
N#Cc1cc(Br)c(O)c(Br)c1 | – | inactive
CCON=C(CC)C1=C(O)CC(c2c(C)cc(C)cc2C)CC1=O (centres undefined) | – | inactive
O=C(O)COc1nc(Cl)c(Cl)cc1Cl | – | inactive
Cc1c(F)c(F)c(COC(=O)C2C(/C=C(\Cl)C(F)(F)F)C2(C)C)c(F)c1F (centres undefined) | – | inactive
CC1=C(C(=O)Nc2ccccc2)SCCO1 | – | inactive
COP(=S)(OC)Oc1nc(Cl)c(Cl)cc1Cl | – | inactive
CCOc1cc(Oc2ccc(C(F)(F)F)cc2Cl)ccc1[N+](=O)[O-] | – | inactive
Cc1ccc(-c2c(Cl)nc(C#N)n2S(=O)(=O)N(C)C)cc1 | 27.3 µM (active) | –
CC(Oc1ccc(Cl)cc1Cl)C(=O)O (centres undefined) | – | inactive
Fc1ccc(Oc2ccnc3cc(Cl)cc(Cl)c23)cc1 | 34.7 µM (active) | –

Assay: BSK_3C_uPAR: BioMAP Diversity Plus: 3C Assay for Urokinase-type plasminogen activator receptor (uPAR) Biomarker Activity (AID 2282998)
Conditions: BioMAP 3C HUVEC, uPAR biomarker ELISA; actives raise or lower the signal
How it was run: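 In this endothelial cell-based assay, human umbilical vein primary cells were treated with chemicals and harvested at 24 h. uPAR was quantified using ELISA, with gains or losses fitted relative to DMSO controls.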

Compound | AC50 | outcome
CCc1nn(C)c(C(=O)NCc2ccc(C(C)(C)C)cc2)c1Cl | 26.7 µM (active) | –
CCOC(=O)CC(SP(=S)(OC)OC)C(=O)OCC (centres undefined) | 5.14 µM (active) | –
C=CCC1=C(C)[C@@H](OC(=O)[C@@H]2[C@@H](C=C(C)C)C2(C)C)CC1=O | 36.6 µM (active) | –
CC(C)C1(C)N=C(c2nc3ccccc3cc2C(=O)O)NC1=O (centres undefined) | – | inactive
COP(N)(=O)SC (centres undefined) | – | inactive
Oc1ccccc1-c1ccccc1 | – | inactive
CS/C(C)=N/OC(=O)N(C)SN(C)C(=O)O/N=C(\C)SC | 28.6 µM (active) | –
CCCCC(CC)COC(=O)c1ccccc1C(=O)OCC(CC)CCCC (centres undefined) | – | inactive
CCNc1nc(Cl)nc(NCC)n1 | – | inactive
O=C(Nc1ccccc1)Nc1ccnc(Cl)c1 | – | inactive
CCCCNC(=O)n1c(NC(=O)OC)nc2ccccc21 | 6.89 µM (active) | –
CCOC(=O)C(Cl)Cc1cc(-n2nc(C)n(C(F)F)c2=O)c(F)cc1Cl (centres undefined) | – | inactive
O=C(O)c1nc(Cl)ccc1Cl | – | inactive
COc1nc(C)nc(NC(=O)NS(=O)(=O)c2ccccc2Cl)n1 | – | inactive
CN(C)C(=S)SSC(=S)N(C)C | 29.4 µM (active) | –
C#CCOS(=O)OC1CCCCC1Oc1ccc(C(C)(C)C)cc1 (centres undefined) | 7.03 µM (active) | –
CNC(=S)S | – | inactive
N#Cc1cc(Br)c(O)c(Br)c1 | 32.5 µM (active) | –
CCON=C(CC)C1=C(O)CC(c2c(C)cc(C)cc2C)CC1=O (centres undefined) | – | inactive
O=C(O)COc1nc(Cl)c(Cl)cc1Cl | – | inactive
Cc1c(F)c(F)c(COC(=O)C2C(/C=C(\Cl)C(F)(F)F)C2(C)C)c(F)c1F (centres undefined) | – | inactive
CC1=C(C(=O)Nc2ccccc2)SCCO1 | – | inactive
COP(=S)(OC)Oc1nc(Cl)c(Cl)cc1Cl | – | inactive
CCOc1cc(Oc2ccc(C(F)(F)F)cc2Cl)ccc1[N+](=O)[O-] | – | inactive
Cc1ccc(-c2c(Cl)nc(C#N)n2S(=O)(=O)N(C)C)cc1 | 23.9 µM (active) | –
CC(Oc1ccc(Cl)cc1Cl)C(=O)O (centres undefined) | – | inactive
Fc1ccc(Oc2ccnc3cc(Cl)cc(Cl)c23)cc1 | 31.2 µM (active) | –

Reference: PubChem BioAssay (EPA / NIEHS)
